Source: PubChem BioAssay (NCATS)
Results filed as inconclusive are left out. Calls of active or inactive are those of the source. The call rests on the fitted dose curve; in most records, active means well fitted curve in the direction sought with a large enough effect; inconclusive means small, poorly fitted or top-dose-only effect, or another doubt; inactive means no such curve, though single readings can be large; an effect the other way counts as inactive or inconclusive.

What was measured:
[1] = test system: Zika virus NS2B-NS3 protease (linked construct); assay: Primary screen NINDS Rhodamine qHTS for Zika virus inhibitors (AID 1347160)
In short: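 Purified linked NS2B-NS3 protease (NS2B hydrophilic domain joined to NS3 protease by flexible linker), 25 nM in 10 mM Tris-HCl pH 8.0, 0.01% Tween 20. Compounds titrated, 15 min preincubation at room temperature; 1.5 microM Rhodamine110 substrate, FITC fluorescence change over 15 min.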

[2] = OV-KATE Cancer Cell Toxicity qHTS against the NCATS CANVASS Library (AID 1347345)
In short: (§1)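 1000 cells/well seeded and rested 4 h at 37 °C before pin transfer of compounds in an 11-pnt series. Exposure 72 h at 37 °C/5% CO2; viability by CellTiter-Glo luminescence after 15 min at room temperature.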

[3] = UWB1.289 Cancer Cell Toxicity qHTS against the NCATS CANVASS Library (AID 1347347)
In short: as §1

[4] = OV-SAHO Cancer Cell Toxicity qHTS against the NCATS CANVASS Library (AID 1347348)
In short: as §1

[5] = U-118MG Cancer Cell Toxicity qHTS against the NCATS CANVASS Library (AID 1347351)
In short: as §1

[6] = COV-362 Cancer Cell Toxicity qHTS against the NCATS CANVASS Library (AID 1347352)
In short: (§2)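 Luminescent ATP read-out (CellTiter-Glo, 15min at room temperature) measures survival after cells face an 11-point compound series for 72 hours at 37 degrees C/5% CO2.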

[7] = A2780 Cisplatin Sensitive Ovarian Cancer Cell Toxicity qHTS against the NCATS CANVASS Library (AID 1347353)
In short: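 Luminescent ATP content (ATPLite, 10 min at room temperature) served as the read-out after cells had been exposed to compounds for 72 hours at 37 °C. Dosing followed an 11-point concentration series.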

[8] = UWB1.289-WTBRCA1 Cancer Cell Toxicity qHTS against the NCATS CANVASS Library (AID 1347354)
In short: as §2

[9] = HEK-293 Cancer Cell Toxicity qHTS against the NCATS CANVASS Library (AID 1347355)
In short: as §2

[10] = HPAF-II 24hr Apoptosis Induction qHTS against the NCATS CANVASS Library (AID 1347356)
In short: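 Luminescent caspase-3/7 signal (DEVD substrate, Caspase-Glo) served as read-out, taken 15 min after reagent addition to HPAF-II cells exposed 24 h to compounds.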

[11] = HEK293 24hr Apoptosis Induction qHTS against the NCATS CANVASS Library (AID 1347359)
In short: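 Caspase-3/7 activation measured as luminescence from the DEVD-based Caspase-Glo reagent, 15 min at room temperature, following 24-hour compound treatment of HEK293 cells.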

[12] = HPAF-II 18hr Apoptosis Induction qHTS against the NCATS CANVASS Library (AID 1347360)
In short: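 Caspase-3/7 activation was measured with luminescent Caspase-Glo 3/7 reagent (15 min, RT) in HPAF-II cancer cells (500 cells/well). Before detection, cells had been treated for 18 h at 37 C with compounds (11 points).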

[13] = HEK293 12hr Apoptosis Induction qHTS against the NCATS CANVASS Library (AID 1347361)
In short: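 HEK293 cells (500/well, DMEM + 10% FBS) were exposed to natural products across an 11-point series for 12 hours at 37 degrees C. Caspase-3/7 activity was then measured with DEVD luciferase luminescence after 15 min at room temperature.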

[14] = test system: NAD(P)H diaphorase (Clostridium kluyveri); assay: Diaphorse counterscreen qHTS: Assay Interference Panel against the NCATS CANVASS Library (AID 1347362)
In short: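 Counterscreen for coupling-enzyme interference: resorufin fluorescence from resazurin/NADH turnover, read after 5 min at room temperature. Compounds were tested over an 11-point series after 15 min dark preincubation with diaphorase in PBS-Tween.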

[15] = biological target: Luciferin 4-monooxygenase (Photinus pyralis) (UniProt P08659); assay: Firefly luciferase counterscreen qHTS: Assay Interference Panel against the NCATS CANVASS Library (AID 1347363)
Luciferin 4-monooxygenase (Photinus pyralis), sequence (P08659 whole entry, looked up): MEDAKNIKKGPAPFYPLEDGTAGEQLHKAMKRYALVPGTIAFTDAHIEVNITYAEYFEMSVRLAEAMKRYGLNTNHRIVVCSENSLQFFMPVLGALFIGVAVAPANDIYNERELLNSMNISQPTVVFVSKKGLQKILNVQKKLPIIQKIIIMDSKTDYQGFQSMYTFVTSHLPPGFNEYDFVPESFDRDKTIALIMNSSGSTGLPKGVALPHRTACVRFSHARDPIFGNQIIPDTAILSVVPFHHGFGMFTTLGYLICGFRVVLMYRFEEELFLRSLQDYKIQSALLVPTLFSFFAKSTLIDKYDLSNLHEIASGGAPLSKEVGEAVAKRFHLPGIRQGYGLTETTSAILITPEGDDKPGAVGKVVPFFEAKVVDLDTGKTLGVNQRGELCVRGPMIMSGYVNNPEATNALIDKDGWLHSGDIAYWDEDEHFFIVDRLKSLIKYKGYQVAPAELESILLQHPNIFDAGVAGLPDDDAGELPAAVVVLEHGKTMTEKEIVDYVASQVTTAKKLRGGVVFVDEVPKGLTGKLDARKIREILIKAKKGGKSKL
In short: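 Luminescence inhibition readout: compounds (11-point qHTS) sat 15 min at room temperature with substrate mix (0.013 mM luciferin and ATP), then firefly luciferase was added and signal read 5 min later.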

[16] = KB-8-5-11 Cancer Cell Toxicity qHTS against the NCATS CANVASS Library (AID 1347364)
In short: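 Plate 500 KB-8-5-11 cells per well in DMEM + 10% FBS, add compounds by pin transfer, incubate 72 hr at 37C. Add CellTiter-Glo, wait 10 minutes at room temperature, read luminescence.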

[17] = KB-3-1 Cancer Cell Toxicity qHTS against the NCATS CANVASS Library (AID 1347366)
In short: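 CellTiter-Glo luminescence measured viability after 72 h at 37C. KB-3-1 cells were seeded at 500 per well in DMEM/10% FBS.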

[18] = qHTS for ATAD5 Agonist screened against the NCATS CANVASS Library (AID 1347367)
In short: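 Genotoxicity via ATAD5-luciferase luminescence after 16 h compound exposure (11-point series) at 37C in HEK293T-ATAD5 cells. CellTiter-Fluor viability read precedes the luminescence read; MMS serves as positive control.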

[19] = G06 Cancer Cell Toxicity qHTS against the NCATS CANVASS Library (AID 1347368)
In short: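 Dog G06 glioma line, 500 cells/well; cpds pin-transferred, 11-pt; 72 hr, 37C/5% CO2; CellTiterGlo luminescence (ATP) endpoint.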

[20] = MCF7 Cancer Cell Toxicity qHTS against the NCATS CANVASS Library (AID 1347369)
In short: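 Cytotoxicity was measured as CellTiterGlo luminescence (ATP) after 72 h at 37 °C. The cells were MCF7 at 500 per well, with an 11-point compound concentration series.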

[21] = qHTS for ATAD5 Antagonist screened against the NCATS CANVASS Library (AID 1347370)
In short: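 HEK293T cells with stably integrated ATAD5-luciferase reporter, 2000/well, 5 h attachment; compounds plus 10 µM 5-fluorouridine, 16 h at 37 °C. Luciferase luminescence read, with CellTiter-Fluor viability read first.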

[22] = J3T Cancer Cell Toxicity qHTS against the NCATS CANVASS Library (AID 1347371)
In short: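 Cells plated at 500 per well, compounds pin-transferred, plates incubated 72 hr at 37C, then CellTiterGlo added and luminescence read to measure ATP content.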

[23] = biological target: Nuclear receptor subfamily 1 group I member 3 (Homo sapiens) (UniProt Q14994); assay: qHTS for Constitutive Androstane Receptor (CAR) Antagonist screened against the NCATS CANVASS Library (AID 1347372)
Nuclear receptor subfamily 1 group I member 3 (Homo sapiens), sequence (Q14994 whole entry, looked up): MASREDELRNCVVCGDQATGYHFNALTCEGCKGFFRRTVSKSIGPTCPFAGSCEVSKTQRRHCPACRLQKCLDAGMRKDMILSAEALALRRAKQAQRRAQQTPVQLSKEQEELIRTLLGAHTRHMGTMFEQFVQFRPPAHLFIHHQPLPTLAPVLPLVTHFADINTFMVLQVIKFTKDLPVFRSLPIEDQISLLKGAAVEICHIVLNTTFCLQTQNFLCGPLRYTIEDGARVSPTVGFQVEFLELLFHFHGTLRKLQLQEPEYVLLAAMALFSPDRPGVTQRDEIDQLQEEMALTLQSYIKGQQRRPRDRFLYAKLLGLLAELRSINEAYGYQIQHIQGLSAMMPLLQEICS
In short: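 HepG2-CYP2B6-hCAR double-stable cells plated, 4hr attach; cpd pin-transferred; CITCO 50 nM final; 24hr 37C/5% CO2; CellTiter-Fluor 1hr (fluorescence), then ONE-Glo luminescence.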

[24] = biological target: Nuclear receptor subfamily 1 group I member 3 (Homo sapiens) (UniProt Q14994); assay: qHTS for Constitutive Androstane Receptor (CAR) Agonist screened against the NCATS CANVASS Library (AID 1347373)
In short: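 HepG2-hCAR-CYP2B6 cells, 2500/well, attached 4hr; cpd + PK11195 1.5uM final; 24hr 37C 5% CO2. CellTiter-Fluor viability read, then ONE-Glo luminescence for CAR activation.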

[25] = qHTS for Hypoxia signaling pathway (HIF-1) antagonists against the NCATS CANVASS Library (AID 1347374)
In short: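 HRE-bla ME-180 cells in medium with 0.5% dialyzed FBS received compounds (11-point series) plus CoCl2 (60 uM addition stock) for 17 hrs at 37C. Beta-lactamase activity read with CCF4 (405 nm ex, 460/530 nm em); CellTiter-Glo viability measured in same wells.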

[26] = qHTS for Hypoxia signaling pathway (HIF-1) agonists against the NCATS CANVASS Library (AID 1347375)
In short: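 ME-180 HRE-bla reporter cells; 2,000/well, 0.5% dialyzed FBS; cpd added after 5 h, 17 h 37C/5% CO2; CCF4-AM 2 h RT; FRET 460/530 nm; CellTiter-Glo viability same wells, 30 min.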

[27] = 10-beta competent E. coli microbial cell viability qHTS against the NCATS CANVASS Library (AID 1347376)
In short: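 E. coli 10-beta, 0.2 OD; cpds 11-pt; o/n 37C, 5% CO2; BacTiter-Glo 20 min RT; luminescence (ATP) = viable cells. Daunomycin ctrl.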

[28] = DH5-alpha competent E. coli microbial cell viability qHTS against the NCATS CANVASS Library (AID 1347377); details: outcome: at 46.1 µM (top of the series)
In short: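 qHTS, 11-pt; E. coli DH5-alpha, 0.2 OD; o/n 37C/5% CO2; BacTiter-Glo, 20 min RT; luminescence.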

[29] = qHTS for Inflammasome Signaling Inhibitors: IL-1-beta AlphaLISA screen against the NCATS CANVASS Library (AID 1347379)
In short: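 THP-1 cells pretreated 1 hr with compound (up to 57.5 uM final), then stimulated with LPS (250 ng/mL final) and ATP (1.25 mM final). Secreted IL-1B measured by AlphaLISA after 16 hr; glyburide as positive control.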

[30] = qHTS for Antimalaria activity screened against the NCATS CANVASS Library (AID 1347380)
In short: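 Dd2 strain, infected erythrocytes 2.5% Hct final / 0.3% parasitemia. 11-pt qHTS titration, 72 h, 37C, 5% O2, 5% CO2. Lysis buffer + SYBR Green, 18 h, fluorescence 485/535 nm.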

[31] = Inflammasome Signaling qHTS Counterscreen: IL-1-beta AlphaLISA counterscreen against the NCATS CANVASS Library (AID 1347381)
In short: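 Cell-free interference check: compounds added to medium spiked with 4 pg purified IL-1β. Anti-IL-1β acceptor beads (6 ug/mL) with 0.6 nM biotinylated antibody added for 1 h at RT, then streptavidin donor beads (24 ug/mL) for 30 min in the dark. AlphaLISA read at 680/615 nm.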

[32] = qHTS for Activators of p53 Stress Response Pathway screened against the NCATS CANVASS Library (AID 1347388)
In short: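 Beta-lactamase reporter driven by p53 response elements in HCT-116 cells, read as the 460 nm/530 nm emission ratio after CCF4 loading, following 16 h of exposure to an 11-point series. Cell viability was measured in the same wells by CellTiter-Glo luminescence.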

[33] = qHTS assay for small molecule disruptors of mitochondrial membrane potential screened against the NCATS CANVASS Library (AID 1347389)
In short: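 HepG2, 2,000 cells/well, attached overnight; compound 1 hr, 37C, 5% CO2; Mito-MPS dye 30 min, 37C; fluorescence 535 nm (monomer) and 590 nm (aggregate); decreased 590/535 ratio = depolarization.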

[34] = Secretion counterscreen for inhibitors of the SERCaMP assay screened against the NCATS CANVASS Library (AID 1347390)
In short: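 Counterscreen for secretory-pathway interference: after 4 h attachment, SH-SY5Y-GLuc cells were exposed 20 hours to compounds (final 0.001 - 77 uM), then coelenterazine added and GLuc luminescence recorded; Brefeldin A served as control.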

[35] = qHTS for activators of dead-cell proteases activity screened against the NCATS CANVASS Library (AID 1347392)
In short: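 Compounds are pin-transferred onto attached HepG2 cells, giving 11 final concentrations. After 5 h at 37C, AAF-aminoluciferin reagent is added and luminescence is recorded at room temperature.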

[36] = qHTS for inhibitors of ER calcium dysfunction: SERCaMP assay screened against the NCATS CANVASS Library (AID 1347393)
In short: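 Thapsigargin-induced ER calcium depletion drives GLuc-SERCaMP secretion from SH-SY5Y cells; compounds given 16 h beforehand were scored by lowered coelenterazine luminescence after 4 h challenge.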

[37] = qHTS for inhibitors of Wild type Zika virus screened against the NCATS CANVASS Library (AID 1347396)
In short: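 Vero 766 cells, 1000/well, o/n attach; cpds pin-transferred (11-pt qHTS); WT Zika added; 72 h, 37C, 5% CO2; CellTiter Glo lumi. Uninfected + vehicle = 100% inhibition.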

[38] = Viability qHTS for inhibitors of the SERCaMP assay screened against the NCATS CANVASS Library (AID 1347400)
In short: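 SH-SY5Y SERCaMP MJH297 cells, 1000/well; 4 h settle, 37C/5% CO2; pin-transferred cpds; 48 h; CellTiter-Glo lum. Pos ctrl bortezomib 0.0001 - 4.6 uM.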

[39] = Redox Reaction Profiling qHTS: Assay Interference Panel against the NCATS CANVASS Library (AID 1347401)
In short: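 Cell-free redox surrogate: 5 uM resazurin + 200 uM DTT, 50 mM HEPES pH 7.3/50 mM NaCl; cpds pinned, 11-pt qHTS; Ex525/Em598 read t0 and t=15 min, dark.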

Measured: Potency

NCCc1ccccc1
inactive: all assays above
